A short description of test [1]: NCI Yeast Anticancer Drug Screen. Data for the rad50 strain (AID 155).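 Note: 0% = growth of vehicle-only cultures of the same strain.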 The conditions noted are these: S. cerevisiae rad50 strain growth inhibition, active compounds read high. A digest of the protocol:
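Compounds were tested on a yeast strain with an engineered DNA damage repair alteration; the reported value is growth inhibition normalised to vehicle treatment.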

The nature of test [2]: NCI Yeast Anticancer Drug Screen. Data for the mec2-1 strain (AID 157). The conditions noted are these: S. cerevisiae mec2-1 strain, active compounds read high. A digest of the protocol: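 Vehicle-treated cultures served as reference for growth inhibition of compound-exposed mec2-1 yeast.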
Test [3] can be described thus: NCI Yeast Anticancer Drug Screen. Data for the sgs1 mgt1 strain (AID 161).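 Note: 0% = growth of cultures given vehicle only.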 The conditions noted are these: S. cerevisiae sgs1 mgt1 strain, active compounds read high. The procedure, abridged:
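Inhibition of yeast growth, normalised to vehicle-treated controls, is reported for a strain bearing genetic alterations in DNA damage repair.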

Test [4] in a line: NCI Yeast Anticancer Drug Screen. Data for the cln2 rad14 strain (AID 165).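 Note: 0% = growth equal to vehicle treated cultures.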 The conditions noted are these: S. cerevisiae cln2 rad14 strain, active compounds read high. A digest of the protocol:
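Each compound was tested on cln2 rad14 yeast. Inhibition of growth was calculated against vehicle-exposed controls.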

Test [5] in a line: NCI Yeast Anticancer Drug Screen. Data for the bub3 strain (AID 167). The conditions noted are these: S. cerevisiae bub3 mutant strain, active compounds read high. A digest of the protocol:
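Growth of a checkpoint-deficient yeast mutant is measured after compound exposure. Values represent inhibition relative to vehicle.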

Test [6] can be described thus: NCI Yeast Anticancer Drug Screen. Data for the mlh1 rad18 strain (AID 175). The conditions noted are these: S. cerevisiae mlh1 rad18 strain growth inhibition, active compounds read high. A digest of the protocol: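 Vehicle-treated cultures served as the reference for growth inhibition in a yeast strain carrying DNA damage repair alterations exposed to each compound.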
Setting [7] is: at 5.0 µM (retest, dose inferred, filed as 0.5).
The mark [8] stands for this setting: at 50.0 µM (retest, dose inferred, filed as 5.0).

This is part of a sample that, as a whole, favours compounds with a hit. Of some 79,000 tested, about 15% had one in any assay. Values without a mark were called inactive. Calls of active or inactive are those of the source. Cut-off read from the data, not from the text of the source: active = growth inhibition above about 70%; inactive = the rest.

Take `CC1CN(CC2CCCCCCCCCCC2=O)CC(C)O1` (stereo not given): the growth inhibition was 59% in test [1] (setting [7]); 74% (active) in test [1] (setting [8]); 73.5% (active) in test [1] (at 50.0 µM); 25% in test [2] (setting [7]); 45% in test [2] (setting [8]); 65.5% in test [2] (at 50.0 µM). Also, the growth inhibition in test [3] (setting [7]) was 52%; in test [3] (setting [8]), 53%; in test [3] (at 50.0 µM), 83.8% (active); in test [4] (setting [7]), 62%; in test [4] (setting [8]), 59%; in test [4] (at 50.0 µM), 60.4%. Moreover, the growth inhibition was 67% in test [5] (setting [7]); 79% (active) in test [5] (setting [8]); 75.8% (active) in test [5] (at 50.0 µM); 74% (active) in test [6] (setting [7]); 86% (active) in test [6] (setting [8]); 69.9% in test [6] (at 50.0 µM).

Turning to `CS(=O)(=O)n1c(C(O)c2ccccc2)nc2ccccc21` (stereo not given), the growth inhibition in test [1] (setting [7]) is -4%; in test [1] (setting [8]), 4%; in test [1] (at 50.0 µM), 8.95%; in test [2] (setting [7]), 10%; in test [2] (setting [8]), -1%; in test [2] (at 50.0 µM), 17.8%. Further, the growth inhibition was 2% in test [3] (setting [7]); 8% in test [3] (setting [8]); 3.1% in test [3] (at 50.0 µM); -82% in test [4] (setting [7]); -1% in test [4] (setting [8]); 27.8% in test [4] (at 50.0 µM). Besides, the growth inhibition is 5% in test [5] (setting [7]); 38% in test [5] (setting [8]); 5.6% in test [5] (at 50.0 µM); 0% in test [6] (setting [7]); 1% in test [6] (setting [8]); 14.2% in test [6] (at 50.0 µM).

On to `Nc1ccc2c(c1)[nH]c(=O)c1ccc(Cl)cc12`, for which the growth inhibition in test [1] (setting [7]) was -63%; in test [1] (setting [8]) it was 94% (active); in test [1] (at 50.0 µM), 98.2% (active); in test [2] (setting [7]), -32%; in test [2] (setting [8]) it was 82% (active); in test [2] (at 50.0 µM) it was 90.5% (active). Further, the growth inhibition in test [3] (setting [7]) was -32%; in test [3] (setting [8]) it was 83% (active); in test [3] (at 50.0 µM) it was 93.1% (active); in test [4] (setting [7]), -30%; in test [4] (setting [8]) it was 85% (active); in test [4] (at 50.0 µM) it was 92.5% (active). The growth inhibition is -52% in test [5] (setting [7]); 91% (active) in test [5] (setting [8]); 78.9% (active) in test [5] (at 50.0 µM); -56% in test [6] (setting [7]); 93% (active) in test [6] (setting [8]); 97% (active) in test [6] (at 50.0 µM).

For `CN(C)C(=O)N(C)/N=C/c1ccc([N+](=O)[O-])o1`, the growth inhibition in test [1] (setting [7]) is 10%; in test [1] (setting [8]), 56%; in test [1] (at 50.0 µM), 80.3% (active); in test [2] (setting [7]), 1%; in test [2] (setting [8]) it was 21%; in test [2] (at 50.0 µM), 53.5%. The growth inhibition was 8% in test [3] (setting [7]); 68% in test [3] (setting [8]); 90.8% (active) in test [3] (at 50.0 µM); 4% in test [4] (setting [7]); 30% in test [4] (setting [8]); 42.2% in test [4] (at 50.0 µM). For the same compound, the growth inhibition was 5% in test [5] (setting [7]); 42% in test [5] (setting [8]); 40% in test [5] (at 50.0 µM); 21% in test [6] (setting [7]); 68% in test [6] (setting [8]); 89.5% (active) in test [6] (at 50.0 µM).

Turning to `NC(=O)C1C(=O)c2cccc3c2C1(Br)C(Br)CCC3` (stereo not given), the growth inhibition in test [1] (setting [7]) was 12%; in test [1] (setting [8]), 99% (active); in test [1] (at 50.0 µM) it was 99.2% (active); in test [2] (setting [7]) it was -5%; in test [2] (setting [8]) it was 100% (active); in test [2] (at 50.0 µM), 99.4% (active). Moreover, the growth inhibition in test [3] (setting [7]) is 26%; in test [3] (setting [8]) it was 100% (active); in test [3] (at 50.0 µM) it was 99.5% (active); in test [4] (setting [7]), 2%; in test [4] (setting [8]) it was 98% (active); in test [4] (at 50.0 µM), 98.8% (active). The growth inhibition in test [5] (setting [7]) is 7%; in test [5] (setting [8]), 99% (active); in test [5] (at 50.0 µM), 99.2% (active); in test [6] (setting [7]) it was 12%; in test [6] (setting [8]), 99% (active); in test [6] (at 50.0 µM), 99.3% (active).

As to `CN(C(=O)c1ccccc1)C1(COC(=O)c2ccccc2)CCCCC1`, the growth inhibition was -6% in test [1] (setting [7]); 3% in test [1] (setting [8]); 16.1% in test [1] (at 50.0 µM); -28% in test [2] (setting [7]); -9% in test [2] (setting [8]); -5.95% in test [2] (at 50.0 µM). In addition, the growth inhibition in test [3] (setting [7]) is -25%; in test [3] (setting [8]), -11%; in test [3] (at 50.0 µM) it was -2.75%; in test [4] (setting [7]) it was 1%; in test [4] (setting [8]) it was 1%; in test [4] (at 50.0 µM) it was 21.3%. In addition, the growth inhibition was 21% in test [5] (setting [7]); 28% in test [5] (setting [8]); 65.7% in test [5] (at 50.0 µM); 16% in test [6] (setting [7]); 6% in test [6] (setting [8]); 9.9% in test [6] (at 50.0 µM).

In the case of `C1=Nc2ccccc2C=Nc2ccccc2C=Nc2ccccc2C=Nc2ccccc21.[Cl-].[Pt+2]`, the growth inhibition in test [1] (setting [7]) was 55%; in test [1] (setting [8]), 93% (active); in test [1] (at 50.0 µM) it was 85% (active); in test [2] (setting [7]), 80% (active); in test [2] (setting [8]), 97% (active); in test [2] (at 50.0 µM), 82.2% (active). Further, the growth inhibition in test [3] (setting [7]) is 36%; in test [3] (setting [8]), 89% (active); in test [3] (at 50.0 µM), 76.8% (active); in test [4] (setting [7]) it was 25%; in test [4] (setting [8]), 69%; in test [4] (at 50.0 µM), 60%. Moreover, the growth inhibition is 75% (active) in test [5] (setting [7]); 87% (active) in test [5] (setting [8]); 74.7% (active) in test [5] (at 50.0 µM); 63% in test [6] (setting [7]); 97% (active) in test [6] (setting [8]); 81.4% (active) in test [6] (at 50.0 µM).

For `O=C([O-])c1ccccc1[I+]c1ccc(C2CCCCC2)cc1`, the growth inhibition in test [1] (setting [7]) was 3%; in test [1] (setting [8]) it was 45%; in test [1] (at 50.0 µM), 85.2% (active); in test [2] (setting [7]), 2%; in test [2] (setting [8]), 67%; in test [2] (at 50.0 µM), 79.6% (active). Further, the growth inhibition in test [3] (setting [7]) is 22%; in test [3] (setting [8]), 50%; in test [3] (at 50.0 µM), 89.8% (active); in test [4] (setting [7]) it was 3%; in test [4] (setting [8]) it was 47%; in test [4] (at 50.0 µM) it was 73.2% (active). For the same compound, the growth inhibition in test [5] (setting [7]) was 0%; in test [5] (setting [8]) it was 45%; in test [5] (at 50.0 µM) it was 71.8% (active); in test [6] (setting [7]), 32%; in test [6] (setting [8]), 85% (active); in test [6] (at 50.0 µM), 89.9% (active).

Turning to `CCCCCCCCCCC[N+](C)(C)CCCCCC[N+](C)(C)CCCCCCCCCCC`, the growth inhibition in test [1] (setting [7]) was 92% (active); in test [1] (setting [8]), 98% (active); in test [1] (at 50.0 µM), 88.6% (active); in test [2] (setting [7]) it was 97% (active); in test [2] (setting [8]), 99% (active); in test [2] (at 50.0 µM), 91% (active). The growth inhibition in test [3] (setting [7]) was 99% (active); in test [3] (setting [8]), 99% (active); in test [3] (at 50.0 µM), 90.9% (active); in test [4] (setting [7]), 96% (active); in test [4] (setting [8]), 99% (active); in test [4] (at 50.0 µM), 90.3% (active). Besides, the growth inhibition is 99% (active) in test [5] (setting [7]); 100% (active) in test [5] (setting [8]); 88.4% (active) in test [5] (at 50.0 µM); 97% (active) in test [6] (setting [7]); 99% (active) in test [6] (setting [8]); 90.2% (active) in test [6] (at 50.0 µM).

As to `CCN(CC)C(=S)N/N=C(/c1ccccc1)c1ccccn1`, the growth inhibition in test [1] (setting [7]) was 42%; in test [1] (setting [8]) it was 96% (active); in test [1] (at 50.0 µM) it was 70.7% (active); in test [2] (setting [7]), 92% (active); in test [2] (setting [8]), 97% (active); in test [2] (at 50.0 µM), 76.9% (active). The growth inhibition in test [3] (setting [7]) is 44%; in test [3] (setting [8]), 97% (active); in test [3] (at 50.0 µM), 81.8% (active); in test [4] (setting [7]), 80% (active); in test [4] (setting [8]), 95% (active); in test [4] (at 50.0 µM) it was 81.8% (active). Besides, the growth inhibition was 95% (active) in test [5] (setting [7]); 96% (active) in test [5] (setting [8]); 85.2% (active) in test [5] (at 50.0 µM); 96% (active) in test [6] (setting [7]); 97% (active) in test [6] (setting [8]); 83.1% (active) in test [6] (at 50.0 µM).

Values taken from PubChem BioAssay (NCI).
